Screens from PubChem BioAssay.
eIF4E-4G inh: eIF4E/eIF4G interaction inhibition in translation initiation. inhibition, % at 21.7 µM. 220,000 tested, 0.37% active. TR-FRET eIF4E-eIF4GI(517-606) binding, 2 h. AID 782;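 active = inhibition above about 30%, limit read from the data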
14-3-3 Bad PPI: disrupts binding of bovine 14-3-3 zeta to phospho-Bad peptide | TR-FRET 14-3-3zeta/Dy647-pBad peptide displacement, 1 h | inhibition, % at 21.7 µM | 220,000 tested, 0.71% active | AID 781;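 active = inhibition above about 70%, limit read from the data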
Target sequence (P63103 whole entry, looked up): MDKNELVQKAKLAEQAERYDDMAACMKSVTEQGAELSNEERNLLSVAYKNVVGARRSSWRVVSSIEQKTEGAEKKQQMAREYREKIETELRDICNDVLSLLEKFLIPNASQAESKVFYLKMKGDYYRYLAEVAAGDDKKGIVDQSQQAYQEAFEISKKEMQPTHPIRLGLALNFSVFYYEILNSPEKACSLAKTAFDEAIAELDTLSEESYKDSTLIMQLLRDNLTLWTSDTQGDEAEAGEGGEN
Mcl1-Noxa inh: Mcl-1/Noxa interaction inhibition; Q07820; TR-FRET Mcl-1/Noxa peptide binding, 2 h; 220,000 tested, 1.5% active; inhibition, % at 21.7 µM; AID 1022;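 active = compounds that cut the protein-peptide binding signal by more than 50% relative to plate controls in a single-dose test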;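 also: His-tagged Mcl-1 with rhodamine Noxa BH3 peptide and terbium anti-His antibody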
Mcl-1 Bim block: disrupts Bim peptide binding to human Mcl-1. Q07820. Bead-based flow cytometry, Bim peptide-Mcl-1 binding. inhibition, % at 10 µM. 190,000 tested, 0.1% active; in the data active = inhibition above about 40%
Mcl1-Bid inh: disrupts binding of human Mcl-1 to Bid peptide. Q07820. TR-FRET Mcl-1/Bid-Dy647 peptide binding, 1536-well. inhibition, % at 21.7 µM. 220,000 tested, 0.97% active. AID 1021;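 active = compounds that cut the binding signal by more than half at the single screening dose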;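 also: His-tagged Mcl-1 with europium anti-His antibody binding Bid BH3 peptide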
Pf gametocyte: inhibitors of late stage P. falciparum gametocyte viability; P. falciparum stage V gametocytes, ATP luminescence, 24 h; 150,000 tested, 0.065% active; AID 743093; inhibition, % at 10.9 µM;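 active = inhibition above the mean plus 3 SD of compounds within the control limits, set per campaign, cut at about 38% in these data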
Numbers stand for hits; i = inactive; nt = not tested or not shown; [ ] = dose if it differs, or a comment. This is a sample that favours compounds with a hit; in the whole collection about 2.7% have one here.

SMILES | eIF4E-4G inh | 14-3-3 Bad PPI | Mcl1-Noxa inh | Mcl-1 Bim block | Mcl1-Bid inh | Pf gametocyte
O=C(NNS(=O)(=O)c1ccc2ccccc2c1)c1cccnc1 | i | i | i | i | i | i
CS/C(=N\S(=O)(=O)c1cccs1)Nc1cccc(Cl)c1C | i | i | i | i | i | nt
C=CC(C)n1c(Br)nc2c1c(=O)[nH]c(=O)n2C (configuration not stated) | i | i | i | i | i | nt
C=CCn1c(SCC(=O)Nc2ccc(-c3nc4ccc(C)cc4s3)cc2)nnc1-c1ccccc1 | 32.8[fluorescence artefact?] | 91.9[fluorescence artefact?] | 70.0 | i | 65.5 | i
COCCNC(=O)c1ccc2c(=O)n(CCOC)c(=O)[nH]c2c1 | i | 84.7 | i | i | i | nt
CSc1ccc(/C=N/NC(=O)c2cccc(O)c2)cc1 | i | i | i | i | i | i
Cc1ccc(-c2cc(-c3ccc4c(c3)OCO4)c(C#N)c(N)n2)o1 | i | i | 59 | i | 80 | nt
CC(C)c1ccc(C(=O)NCc2ccc(Cl)cc2)cc1 | 31[fluorescence artefact?] | i | i | i | i | i
CO/N=C1\CCn2c1c(C)c1ccccc12 | i | 71 | i | nt | i | i
Cc1sc(NC(=O)c2cc(-c3ccc(Cl)cc3)nc3ccccc23)c(C(N)=O)c1C | i | 79 | 77 | i | 77 | i
O=S(=O)(Nc1ccncc1Cl)c1ccc2ccccc2c1 | i | 72 | i | i | i | i
O=C(CSc1ncn[nH]1)Nc1ccccc1Sc1ccccc1 | i | i | i | i | i | i
C#CCOCCOCCOCCNc1nc(N2CCN(C(=O)C(Cc3ccc(O)cc3)n3cc(C(N)CC(C)C)nn3)CC2)nc(N2CCN(C(=O)C(Cc3cc4ccccc4[nH]3)n3cc(C(N)Cc4ccc(O)cc4)nn3)CC2)n1 (configuration not stated) | i | i | i | i | 96.3 | nt
Cc1cc(C)c(C)c(S(=O)(=O)ON2C(=O)c3ccccc3C2=O)c1C | i | i | i | i | i | i
Cc1ccc(-n2nnnc2SCC(=O)Nc2cccc(NC(=O)c3ccco3)c2)cc1C | i | i | i | i | 63 | i
COc1ccc(NC(=O)c2ccc3ccccc3c2)cc1 | nt | nt | nt | nt | nt | i
CC(C)NC(=O)/C(=C/c1cn(-c2ccccc2)nc1-c1cccc([N+](=O)[O-])c1)NC(=O)c1ccccc1 | i | i | i | i | i | i
COc1ccc(C(C)=O)cc1CSc1nnc(Nc2c(C)cccc2C)s1 | i | i | i | i | i | i
CCCC(c1nnnn1Cc1ccc(F)cc1)N1CCN(C2CCCCC2)CC1 (configuration not stated) | i | 75 | i | i | i | i
Nc1ccc(Nc2nc(-c3ccncc3)cs2)cc1 | i | i | i | i | i | i
C/C=C\C=C/C(=O)Nc1cccc(C2=NOC3(C2)C[C@H](C(N)=O)N(C(=O)Cc2ccc([N+](=O)[O-])cc2)C3)c1 (some centres not stated) | i | i | 65 | nt | i | i
CCCN(CCC)C(=O)c1ccc2c(=O)n(Cc3ccco3)c(=S)[nH]c2c1 | i | i | i | i | i | i
C=CCNC(=S)N1CCN(Cc2ccccc2)CC1 | i | i | i | i | i | i
COc1ccccc1CCN1CCCC(CN(C)C(=O)CCC(=O)N(C)C)C1 (configuration not stated) | nt | nt | nt | nt | nt | i
O=C(NCc1ccco1)C1CCN(Cc2ccc(F)cc2)CC1 | i | 80 | i | i | i | i
SMILES | eIF4E-4G inh | 14-3-3 Bad PPI | Mcl1-Noxa inh | Mcl-1 Bim block | Mcl1-Bid inh | Pf gametocyte
Cc1cccc(C)c1NC(=O)COC(=O)c1cccnc1 | i | i | 56 | i | i | i
O=C(COc1cccc(F)c1)Nc1ccc2[nH]c(=O)[nH]c2c1 | i | i | i | i | i | i
Nc1nnc(Cc2cccc(Br)c2)s1 | i | i | i | nt | i | i
O=C(CCN1CCc2ccccc2C1)Nc1cccc(F)c1 | i | i | i | i | 77 | i
CSc1nc(NCCOCCO)c2sc3nc(-c4ccco4)c4c(c3c2n1)CCC4 | i | i | 96 | i | i | i
O=C(Cc1ccc(F)cc1)Nc1nnc(SCC(=O)NC2CCCC2)s1 | i | i | i | i | 72 | i
Cc1ccc2cc(CCNC(=O)CC(C)C)c(=O)[nH]c2c1 | i | i | i | i | i | nt
CCN1C(=O)/C(=C/C=C2\C=CN(CC)c3ccccc32)SC1=S | i | i | 64 | i | i | nt
Cc1ccc(NC(=O)CCn2c(=O)oc3ccccc32)c(C)c1 | i | i | i | i | i | nt
CC(C)(C)C(=O)NNc1nc(-c2ccccc2)c2cc(Br)ccc2n1 | i | i | i | i | 97 | i
COc1cccc2cc(-c3cn4ccc(C)cc4n3)c(=O)oc12 | nt | nt | nt | nt | nt | i
